Measured values as given in the supplement of paper PMC11150407.
Out of some 2,100 compounds screened, about 180 (8.6%) showed an effect of 50% or more. Many of the other results were omitted from the sample, so strong results are more common in it than they were.

Tested on: MOLM1 and UCSD/AML1 (averaged)
Assay: cell viability relative to DMSO control (POC); higher = less growth inhibition
Conditions: 1 µM; 72 h
Description: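 Primary viability screen in the 3q26 EVI1-high AML cell lines MOLM1 and UCSD/AML1 (1.5e3 cells/well, 384-well), compounds at 1 uM for 72 h. ATP CellTiter-Glo read-out given as percent of viable cells over DMSO control (POC), averaged over duplicates. DMSO was the negative control and 5 uM etoposide the positive control. This mapping covers the MicroSource Spectrum and Selleck anticancer libraries (drug names).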

| Compound | cell viability [%] |
| --- | --- |
| CC(C)=CCCC1(C)C=Cc2c(O)c3c(c(CC=C(C)C)c2O1)OC12C(=CC4CC1C(C)(C)OC2(C/C=C(/C)C(=O)O)C4O)C3=O (stereo unspecified) | 99.7 |
| C[CH2][Hg][S]c1ccccc1C(=O)[O-].[Na+] | 99.6 |
| CCCC(C)C1(CC)C(=O)NC(=S)NC1=O (stereo unspecified) | 96.6 |
| COc1cc2c(cc1OC)[C@@H]1C(=O)c3ccc4oc(C(C)C)cc4c3O[C@@H]1CO2 | 81.7 |
| COc1ccc(CCN2CCC(Nc3nc4ccccc4n3Cc3ccc(F)cc3)CC2)cc1 | 95.2 |
| CC(=O)OC1CCC23C(=O)OC45CCC(C6=CC(=O)OC6)C4(C)CCC2C5CCC3(O)C1 (stereo unspecified) | 5.23 |
| OC[C@@H]1CCCN2CCCC[C@H]12 | 83 |
| O=[N+]([O-])O[C@@H]1CO[C@H]2[C@@H]1OC[C@@H]2O | 98.1 |
| CC(C)(N)Cc1ccccc1 | 110 |
| CCC12C=CCN3CC[C@@]4(c5ccc(OC)cc5N(C)[C@H]4[C@@](O)(C(=O)OC)[C@@H]1OC(C)=O)[C@@H]32 (stereo partly specified) | 94 |
| CC[C@@]1(O)C(=O)OCc2c1cc1n(c2=O)Cc2cc3ccccc3nc2-1 | 1.42 |
| O=C1C=C2C(=CCOC2O)O1 (stereo unspecified) | 1.61 |
| O=C(O)COc1cc(Cl)c(Cl)cc1Cl | 98.7 |
| CC1(C)C2C[C@@H](O)[C@]3(C)C(CC[C@@]4(C)[C@H](c5ccoc5)OC(=O)[C@H]5O[C@]543)[C@@]2(C)[C@@H](O)C[C@H]1O (stereo partly specified) | 106 |
| C=C(C)[C@H]1Cc2c(ccc3c(=O)c4c(oc23)COc2cc(OC)c(OC)cc2-4)O1 | 106 |
| CNc1ccc(C(=O)CC(O)CCC(C)C2OC(=O)CC(O)CC(=O)CC(O)CC(O)CC(O)CC(O)CC3(O)CC(O)C(C(=O)OC)C(CC(O[C@@H]4O[C@H](C)[C@@H](O)[C@H](N)[C@@H]4O)/C=C/C=C/C=C/C=C/C=C/C=C/C=C/C2C)O3)cc1.COC(=O)C1C(O)CC2(O)CC(O)CC(O)CC(O)CC(O)CC(=O)CC(O)CC(=O)OC(C(C)CCC(O)CC(=O)c3ccc(N)cc3)C(C)/C=C/C=C/C=C/C=C/C=C/C=C/C=C/C(O[C@@H]3O[C@H](C)[C@@H](O)[C@H](N)[C@@H]3O)CC1O2 (stereo partly specified) | 93.4 |
| CC1(C)C(=O)C=C[C@]2(C)[C@H]3CC[C@@]4(C)[C@H](c5ccoc5)OC(=O)[C@H]5O[C@]54[C@]3(C)[C@H](O)C[C@@H]12 | 98.3 |
| COc1cc([C@@H]2c3cc4c(cc3[C@H](O)[C@H]3COC(=O)[C@H]23)OCO4)cc(OC)c1OC | 6.17 |
| CC1(C)C(=O)C=C[C@@]2(C)C1=C(O)C(=O)[C@]1(C)[C@@H]2CC[C@@]2(C)[C@H](c3ccoc3)C[C@H]3O[C@]321 | 85.9 |
| O=C1C=CC(=O)c2ccccc21 | 89.5 |
| C#CCN(C)[C@H](C)Cc1ccccc1 | 84.3 |
| C[C@]12CC[C@H]3[C@@H](CC[C@]4(O)C[C@@H](O)CC[C@]34C=O)[C@@]1(O)CC[C@@H]2C1=CC(=O)OC1 | 3.15 |
| CNC(Cc1c[nH]c2ccccc12)C(=O)O (stereo unspecified) | 102 |

| Compound | cell viability [%] |
| --- | --- |
| COC(=O)C(c1ccccc1)C1CCCCN1 (stereo unspecified) | 89.3 |
| COc1cc(OC)c2c(c1)O[C@H](c1ccc(OC)c(OC)c1)[C@@H](O)C2 | 100 |
| C[C@@H](CO)NC(=O)[C@@H]1C=C2c3cccc4[nH]cc(c34)C[C@H]2N(C)C1 | 102 |
| C[C@H]1O[C@H](O[C@H]2[C@H](O)[C@@H](O)[C@@H](O)[C@H](O)[C@@H]2O)[C@@H](N)C[C@@H]1NC(=N)C(=O)O | 103 |
| CCC(C)C(=O)O[C@@H]1C[C@@]2(C)[C@H](c3ccoc3)OC(=O)CC23OC2(C)O[C@]14[C@]1(C)[C@@H](CC(=O)OC)C5(C)CC1(O)[C@](O)(C5OC(=O)C1(C)OC1C)[C@@H](OC(C)=O)[C@]34O2 (stereo partly specified) | 95.6 |
| C[C@@]12C(=O)OC(=O)[C@]1(C)[C@H]1CC[C@@H]2O1 | 101 |
| C[C@@H]1C[C@@H]([C@H](O)CC2CC(=O)NC(=O)C2)C(=O)[C@@H](C)C1 | 18.4 |
| COc1cc2c(c(OC)c1OC)-c1ccc(OC)c(=O)cc1[C@@H](NC(C)=O)CC2 | 6.75 |
| CNC(C)[C@H](O)c1ccccc1 (stereo partly specified) | 93.6 |
| CN1C[C@H](C(=O)N[C@]2(C)O[C@@]3(O)[C@@H]4CCCN4C(=O)[C@H](Cc4ccccc4)N3C2=O)C=C2c3cccc4[nH]cc(c34)C[C@H]21 | 48.2 |
| CC[C@@]1(O)C[C@H](O[C@H]2C[C@H](N(C)C)[C@H](O)[C@H](C)O2)c2c(cc3c(c2O)C(=O)c2c(O)cccc2C3=O)[C@H]1C(=O)OC | 38.5 |
| O=c1[nH]c2ccccc2n1C1CCN(CCCC(c2ccc(F)cc2)c2ccc(F)cc2)CC1 | 94.7 |
| C[C@@H]1C(=O)O[C@H]2[C@H]1CC[C@@]1(C)C=CC(=O)[C@@]3(C)O[C@@]213 [EPOXY (4,5alpha)-4,5-DIHYDROSANTONIN] | 95.7 |
| CC(C)=CCCC1(C)C=Cc2c(O)c3c(c(CC=C(C)C)c2O1)OC12C(CC4CC1C(C)(C)OC2(C/C=C(/C)C(=O)O)C4O)C3=O (stereo unspecified) | 94.1 |
| C=C[C@H]1CN2CC[C@H]1C[C@H]2[C@H](O)c1ccnc2ccccc12 | 105 |
| Cc1ccc(O)cc1.Cc1cccc(O)c1.Cc1ccccc1O | 98.6 |
| CNC(C)C(O)c1ccccc1 (stereo unspecified) | 96.1 |
| C[C@]12CC[C@H](O)C[C@H]1CC[C@@H]1[C@@H]2C[C@@H](O)[C@]2(C)[C@@H](C3=CC(=O)OC3)CC[C@]12O | 18.7 |
| c1ccc(/N=N/c2ccccc2)cc1 | 96.4 |
| CC[C@@H](CO)NC(=O)[C@@H]1C=C2c3cccc4[nH]cc(c34)C[C@H]2N(C)C1 | 98 |
| C[N+]12CC[C@@]34c5ccccc5N5C(=O)C[C@@H]6OCC=C(C1)[C@H](C[C@@H]32)[C@@H]6[C@H]54 (stereo partly specified) | 102 |
| C[C@@H]1O[C@@H](O[C@H]2C[C@@H](O)[C@]3(CO)[C@H]4[C@H](O)C[C@]5(C)[C@@H](C6=CC(=O)OC6)CC[C@]5(O)[C@@H]4CC[C@]3(O)C2)[C@H](O)[C@H](O)[C@H]1O | 1.94 |
| O=C(O)CCC1NCC2CC1CN1CCCCC21 (stereo unspecified) | 93.6 |
